PubChem BioAssay (Tox21)
Records with an inconclusive call do not appear. The source made the active and inactive calls. The call rests on the fitted dose curve; in most records, active means well fitted activation curve with a large enough effect in the signal ratio in the repeat runs (not every such curve was filed as active); inconclusive means weak or mixed curves, or effect the other way; inactive means flat fitted curve, though single readings scatter; the % refers to the signal ratio.

biological target: Bile acid receptor (Homo sapiens) (UniProt Q96RI1); experiment: qHTS assay to identify small molecule agonists of the farnesoid-X-receptor (FXR) signaling pathway (AID 743220); details: HEK293T FXR-UAS-bla, beta-lactamase FRET ratio, 16 h; series mostly up to 62.6 µM
Sequence (Q96RI1 whole entry, looked up): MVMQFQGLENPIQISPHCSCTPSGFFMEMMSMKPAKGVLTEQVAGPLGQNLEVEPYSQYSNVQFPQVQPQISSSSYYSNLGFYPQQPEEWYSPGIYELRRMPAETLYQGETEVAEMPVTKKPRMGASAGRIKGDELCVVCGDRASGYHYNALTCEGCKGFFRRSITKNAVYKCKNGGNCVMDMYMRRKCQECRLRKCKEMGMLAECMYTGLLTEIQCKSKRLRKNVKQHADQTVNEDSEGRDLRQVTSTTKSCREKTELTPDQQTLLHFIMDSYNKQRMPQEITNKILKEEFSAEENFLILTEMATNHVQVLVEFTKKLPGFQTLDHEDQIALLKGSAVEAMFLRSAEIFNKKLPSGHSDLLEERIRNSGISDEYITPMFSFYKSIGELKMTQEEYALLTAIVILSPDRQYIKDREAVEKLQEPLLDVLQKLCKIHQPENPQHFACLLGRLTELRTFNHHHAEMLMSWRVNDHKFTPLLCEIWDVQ
Text: National Center for Advancing Translational Sciences [NCATS]
NIH Chemical Genomics Center [NCGC]
U.S. Environmental Protection Agency [EPA]
National Institutes of Environmental Health Sciences [NIEHS]
National Toxicology Program [NTP]
U.S. Food and Drug Administration [FDA]
The farnesoid-X-receptor (FXR), a nuclear hormone receptor, is highly expressed in liver, intestine, kidney and adrenal cortex. Natural ligands of FXR are the bile acids (Cholic acid, Chenodeoxy cholic acid etc). FXR is an important regulator of diverse metabolic pathways, including the bile acid homeostasis, lipid and glucose metabolisms. FXR regulates the expression of target genes by binding either as a monomer or as a heterodimer with the retinoid X receptor (RXR). Numerous studies have reported that FXR exerts protective function during cholestasis, diabetes, liver regeneration, and cancer. To identify compounds that activate FXR signaling, GeneBLAzer FXR-UAS-bla HEK 293T cell line (Invitrogen, Carlsbad, CA) containing a beta-lactamase reporter gene under the control of a UAS response element was used to screen the Tox21 10K compound library.
Tox21 Assay Protocol Summary:
FXR-bla cells were dispensed at 5000 cells/5uL/well in 1536-well black wall/clear bottom plates using a Multidrop Combi (Thermo Fisher Scientific, Waltham, MA) dispenser. After the assay plates were incubated at 37C and 5% CO2 for 5 h, 23 nL of compounds dissolved in DMSO, positive controls or DMSO only was transferred to the assay plate by a Pintool station (Kalypsys, San Diego, CA). The assay plates were incubated at 37C for 16 h. After 1 uL of LiveBLAzerTM B/G FRET substrate was added using a Bioraptr Flying Reagent Dispenser (FRD) workstation (Beckman Coulter, Indianapolis, IN), the plates were incubated at room temperature for 2 h, and fluorescence intensity was measured by an Envision plate reader (PerkinElmer, Shelton, CT).

Row | Compound | outcome
1 | COc1cc(O)cc(O)c1 | inactive
2 | CCC(C)OC(=O)N1CCCCC1CCO (stereo not given) | inactive
3 | OCC(CO)(CO)COCC(CO)(CO)CO | inactive
4 | C=C(C)C(=O)NCCC[N+](C)(C)C | inactive
5 | CCC(C)(C)C1CCC(OC)CC1 (stereo not given) | inactive
6 | O=C(O)CCNC(=O)c1ccc(N=Nc2ccc(O)c(C(=O)O)c2)cc1 | inactive
7 | COc1cccc(OC)c1 | inactive
8 | O=[N+]([O-])c1ccc(CCO)cc1 | inactive
9 | CCCC(C)CO (stereo not given) | inactive
10 | O=S(=O)(c1cccc2cnccc12)N1CCCNCC1 | inactive
11 | c1ccc(SCCSc2ccccc2)cc1 | inactive
12 | CCCOc1ccccc1-c1nc2n[nH]nc2c(=O)[nH]1 | inactive
13 | NC(=O)c1c(Cl)cccc1Cl | inactive
14 | CC(=O)N[C@@H](CCC(N)=O)C(=O)O | inactive
15 | CCCCC=O | inactive
16 | COC(=O)C1=C(C)NC(C)=C(C(=O)OCC(C)=O)C1c1ccccc1[N+](=O)[O-] (stereo not given) | inactive
17 | CO[Si](CCCNCCC[Si](OC)(OC)OC)(OC)OC | inactive
18 | NC(=O)c1ncn([C@@H]2O[C@H](CO)[C@@H](O)[C@H]2O)c1O | inactive
19 | C=CC(=O)N1CCOCC1 | inactive
20 | Cc1ncc(CSSCc2cnc(C)c(O)c2CO)c(CO)c1O | inactive

Row | Compound | outcome
21 | NC(=O)Nc1nc2ccccc2[nH]1 | inactive
22 | CN(C)C(=O)C(CCN1CCC(O)(c2ccc(Cl)cc2)CC1)(c1ccccc1)c1ccccc1 | inactive
23 | CC1=CCC2C(C1)C2(C)C (stereo not given) | inactive
24 | CCCCCCC(CCCCCCCCCCC(=O)OCC(COC(C)=O)OC(C)=O)OC(C)=O (stereo not given) | inactive
25 | COCc1ccc(COC)cc1 | inactive
26 | CCCC(=O)O[C@]1(C(=O)CCl)[C@@H](C)C[C@H]2[C@@H]3CCC4=CC(=O)C=C[C@]4(C)[C@@]3(F)C(=O)C[C@@]21C | inactive
27 | O=[N+]([O-])c1ccc(Oc2ccc([N+](=O)[O-])cc2)cc1 | inactive
28 | NC(=O)CCCCC1CCSS1 (stereo not given) | inactive
29 | CNC(=O)c1c(I)c(NC(=O)CCCCC(=O)Nc2c(I)c(C(=O)O)c(I)c(C(=O)NC)c2I)c(I)c(C(=O)O)c1I | inactive
30 | C1COCCO1 | inactive
31 | O=C(O)C(O)[C@H](O)[C@@H](O)[C@H](O)[C@H](O)CO (stereo not given in full) | inactive
32 | CCn1c(=O)c2c(nc(/C=C/c3ccc(OC)c(OC)c3)n2C)n(CC)c1=O | inactive
33 | NC1CCN(c2cccc(Cl)n2)CC1 | inactive
34 | CCC(C(=O)NC(N)=O)c1ccccc1 (stereo not given) | inactive
35 | CCCCCCCCCCCl | inactive
36 | CCCOCC(C)OCC(C)O (stereo not given) | inactive
37 | O=C(O)c1ccccc1S | inactive
38 | Nc1[nH]c(=O)ncc1F | inactive
39 | C(=C(c1ccccc1)c1ccccc1)c1ccccc1 | inactive
40 | Cn1ccc2cc3c(cc21)CCN3C(=O)Nc1cccnc1 | inactive
